Test [1] concerns the target Mitogen-activated protein kinase kinase kinase kinase 4 (Homo sapiens) (UniProt O95819). The note with it: at 1 µM.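 Also: reported figure is an averaged inhibition value.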
The target in test [2] is Dual specificity mitogen-activated protein kinase kinase 1 (Homo sapiens) (UniProt Q02750). The note with it: at 0.1 µM.
Test [3] shares this target. Conditions: at 1 µM.
The target in test [4] is Misshapen-like kinase 1 (Homo sapiens) (UniProt Q8N4C8). The note with it: at 0.1 µM.
Sequence of Misshapen-like kinase 1 (Homo sapiens) (Q8N4C8 whole entry, looked up): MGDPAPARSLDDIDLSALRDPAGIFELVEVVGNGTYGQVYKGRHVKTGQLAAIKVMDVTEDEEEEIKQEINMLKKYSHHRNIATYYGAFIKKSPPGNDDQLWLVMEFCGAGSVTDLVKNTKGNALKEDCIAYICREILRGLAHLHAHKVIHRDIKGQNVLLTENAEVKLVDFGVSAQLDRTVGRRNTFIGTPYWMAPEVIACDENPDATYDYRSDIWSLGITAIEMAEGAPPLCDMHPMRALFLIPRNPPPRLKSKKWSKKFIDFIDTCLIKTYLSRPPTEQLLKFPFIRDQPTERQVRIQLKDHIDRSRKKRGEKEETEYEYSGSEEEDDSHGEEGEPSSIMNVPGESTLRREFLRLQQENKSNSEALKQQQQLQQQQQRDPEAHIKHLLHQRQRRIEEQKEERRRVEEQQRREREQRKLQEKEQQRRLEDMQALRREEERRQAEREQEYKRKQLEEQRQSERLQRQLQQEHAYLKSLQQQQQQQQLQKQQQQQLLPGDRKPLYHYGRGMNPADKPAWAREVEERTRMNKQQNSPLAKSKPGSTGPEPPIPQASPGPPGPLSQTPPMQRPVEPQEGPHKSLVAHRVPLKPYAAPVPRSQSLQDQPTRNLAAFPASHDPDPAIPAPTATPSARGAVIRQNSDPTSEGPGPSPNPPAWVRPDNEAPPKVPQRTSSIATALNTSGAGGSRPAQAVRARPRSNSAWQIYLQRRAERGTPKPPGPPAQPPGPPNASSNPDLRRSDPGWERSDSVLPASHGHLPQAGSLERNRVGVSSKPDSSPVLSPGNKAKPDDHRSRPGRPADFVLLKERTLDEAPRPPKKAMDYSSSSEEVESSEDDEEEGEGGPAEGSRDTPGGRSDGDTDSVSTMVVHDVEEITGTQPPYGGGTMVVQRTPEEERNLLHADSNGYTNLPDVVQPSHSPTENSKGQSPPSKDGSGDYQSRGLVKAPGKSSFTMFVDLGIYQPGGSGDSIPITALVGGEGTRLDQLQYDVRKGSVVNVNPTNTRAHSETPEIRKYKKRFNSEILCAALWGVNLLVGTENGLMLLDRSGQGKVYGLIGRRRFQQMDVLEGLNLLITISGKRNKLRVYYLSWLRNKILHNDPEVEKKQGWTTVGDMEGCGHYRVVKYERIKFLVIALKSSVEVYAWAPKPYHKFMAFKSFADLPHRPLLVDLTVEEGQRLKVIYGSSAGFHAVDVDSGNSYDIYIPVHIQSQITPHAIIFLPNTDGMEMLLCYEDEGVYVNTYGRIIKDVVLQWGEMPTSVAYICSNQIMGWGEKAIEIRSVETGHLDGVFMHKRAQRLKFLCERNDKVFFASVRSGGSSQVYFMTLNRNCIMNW
Test [5] has the same target. The note with it: at 1 µM.
Test [6] has as its target T1, Serine/threonine-protein kinase 4 (Homo sapiens) (UniProt Q13043).
T1 sequence (whole entry): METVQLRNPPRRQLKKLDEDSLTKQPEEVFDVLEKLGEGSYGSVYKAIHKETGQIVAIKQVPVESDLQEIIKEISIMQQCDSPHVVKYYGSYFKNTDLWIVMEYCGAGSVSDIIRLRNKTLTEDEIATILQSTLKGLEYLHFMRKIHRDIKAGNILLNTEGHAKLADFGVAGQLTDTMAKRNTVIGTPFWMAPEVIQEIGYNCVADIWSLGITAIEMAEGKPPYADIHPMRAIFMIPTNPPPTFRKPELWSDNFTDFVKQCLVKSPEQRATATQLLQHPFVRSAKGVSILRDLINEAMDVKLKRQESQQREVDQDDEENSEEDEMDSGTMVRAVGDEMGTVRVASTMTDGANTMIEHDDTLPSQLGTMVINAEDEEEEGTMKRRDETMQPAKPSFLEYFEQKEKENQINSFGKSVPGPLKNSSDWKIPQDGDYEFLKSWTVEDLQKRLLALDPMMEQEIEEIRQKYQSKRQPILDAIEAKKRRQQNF
Conditions: at 0.1 µM.

The target of test [7] is T1, Serine/threonine-protein kinase 4 (Homo sapiens). Conditions: at 1 µM.
Test [8] addresses T2, Serine/threonine-protein kinase 3 (Homo sapiens) (UniProt Q13188).
T2 sequence (whole entry): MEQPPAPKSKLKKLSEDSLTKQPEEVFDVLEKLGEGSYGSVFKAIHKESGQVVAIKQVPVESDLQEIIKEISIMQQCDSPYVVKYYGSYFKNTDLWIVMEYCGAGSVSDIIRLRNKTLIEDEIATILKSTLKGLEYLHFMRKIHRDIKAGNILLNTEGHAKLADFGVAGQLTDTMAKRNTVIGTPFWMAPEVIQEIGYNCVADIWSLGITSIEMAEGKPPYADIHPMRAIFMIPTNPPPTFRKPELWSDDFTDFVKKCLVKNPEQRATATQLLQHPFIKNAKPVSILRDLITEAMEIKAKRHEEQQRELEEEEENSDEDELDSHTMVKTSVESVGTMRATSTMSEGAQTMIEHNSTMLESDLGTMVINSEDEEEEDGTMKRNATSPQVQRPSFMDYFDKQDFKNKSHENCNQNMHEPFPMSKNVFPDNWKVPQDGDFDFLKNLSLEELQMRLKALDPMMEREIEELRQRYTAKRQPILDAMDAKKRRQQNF
The note with it: at 0.1 µM.

Test [9] deals with T2, Serine/threonine-protein kinase 3 (Homo sapiens). Conditions: at 1 µM.
Test [10] concerns the target Serine/threonine-protein kinase 26 (Homo sapiens) (UniProt Q9P289). The note with it: at 0.1 µM.

The structures appear in SMILES notation.

Sequence of Dual specificity mitogen-activated protein kinase kinase 1 (Homo sapiens) (Q02750 whole entry): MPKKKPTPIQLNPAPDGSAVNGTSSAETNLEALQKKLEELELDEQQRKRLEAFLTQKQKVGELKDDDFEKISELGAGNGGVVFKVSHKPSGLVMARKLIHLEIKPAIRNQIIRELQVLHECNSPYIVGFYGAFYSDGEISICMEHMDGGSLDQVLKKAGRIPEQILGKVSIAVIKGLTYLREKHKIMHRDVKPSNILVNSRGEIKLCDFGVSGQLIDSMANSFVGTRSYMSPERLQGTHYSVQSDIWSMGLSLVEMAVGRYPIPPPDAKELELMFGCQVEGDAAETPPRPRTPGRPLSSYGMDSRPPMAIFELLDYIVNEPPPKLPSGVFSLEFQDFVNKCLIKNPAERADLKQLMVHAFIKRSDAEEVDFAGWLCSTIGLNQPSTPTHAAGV
Sequence of Mitogen-activated protein kinase kinase kinase kinase 4 (Homo sapiens) (O95819 2-1239 limits assumed): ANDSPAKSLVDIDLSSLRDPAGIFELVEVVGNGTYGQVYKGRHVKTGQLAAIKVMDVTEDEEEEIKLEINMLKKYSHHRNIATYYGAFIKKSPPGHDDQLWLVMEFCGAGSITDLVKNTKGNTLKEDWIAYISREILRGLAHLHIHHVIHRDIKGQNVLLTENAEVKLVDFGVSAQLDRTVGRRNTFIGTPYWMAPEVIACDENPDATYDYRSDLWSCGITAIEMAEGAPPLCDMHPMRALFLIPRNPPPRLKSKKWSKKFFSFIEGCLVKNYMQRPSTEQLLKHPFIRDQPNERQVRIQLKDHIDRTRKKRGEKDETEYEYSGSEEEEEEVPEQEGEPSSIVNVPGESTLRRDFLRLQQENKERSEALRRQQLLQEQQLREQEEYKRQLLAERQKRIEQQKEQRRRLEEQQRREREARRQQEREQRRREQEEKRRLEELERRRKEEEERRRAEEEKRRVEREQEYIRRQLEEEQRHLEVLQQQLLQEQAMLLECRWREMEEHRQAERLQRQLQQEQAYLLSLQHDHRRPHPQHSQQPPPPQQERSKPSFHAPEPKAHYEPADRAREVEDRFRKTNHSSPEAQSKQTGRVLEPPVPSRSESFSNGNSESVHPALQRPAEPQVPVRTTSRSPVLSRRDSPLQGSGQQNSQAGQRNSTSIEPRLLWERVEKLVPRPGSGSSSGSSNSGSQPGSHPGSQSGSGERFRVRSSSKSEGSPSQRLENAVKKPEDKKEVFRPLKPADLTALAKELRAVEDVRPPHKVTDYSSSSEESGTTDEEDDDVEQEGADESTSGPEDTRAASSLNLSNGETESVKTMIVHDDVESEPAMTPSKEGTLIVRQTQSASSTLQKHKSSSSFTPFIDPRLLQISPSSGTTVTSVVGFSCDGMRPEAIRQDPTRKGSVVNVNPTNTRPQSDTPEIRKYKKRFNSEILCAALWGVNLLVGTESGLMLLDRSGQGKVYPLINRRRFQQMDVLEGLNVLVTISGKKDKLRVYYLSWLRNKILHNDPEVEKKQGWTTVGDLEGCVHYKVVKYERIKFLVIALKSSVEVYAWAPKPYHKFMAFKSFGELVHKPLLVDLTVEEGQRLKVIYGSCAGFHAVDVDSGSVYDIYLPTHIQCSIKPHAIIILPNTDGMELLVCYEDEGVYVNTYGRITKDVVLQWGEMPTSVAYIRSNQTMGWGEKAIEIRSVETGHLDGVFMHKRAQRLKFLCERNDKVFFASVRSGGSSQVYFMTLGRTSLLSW
Sequence of Serine/threonine-protein kinase 26 (Homo sapiens) (Q9P289 2-416 limits assumed): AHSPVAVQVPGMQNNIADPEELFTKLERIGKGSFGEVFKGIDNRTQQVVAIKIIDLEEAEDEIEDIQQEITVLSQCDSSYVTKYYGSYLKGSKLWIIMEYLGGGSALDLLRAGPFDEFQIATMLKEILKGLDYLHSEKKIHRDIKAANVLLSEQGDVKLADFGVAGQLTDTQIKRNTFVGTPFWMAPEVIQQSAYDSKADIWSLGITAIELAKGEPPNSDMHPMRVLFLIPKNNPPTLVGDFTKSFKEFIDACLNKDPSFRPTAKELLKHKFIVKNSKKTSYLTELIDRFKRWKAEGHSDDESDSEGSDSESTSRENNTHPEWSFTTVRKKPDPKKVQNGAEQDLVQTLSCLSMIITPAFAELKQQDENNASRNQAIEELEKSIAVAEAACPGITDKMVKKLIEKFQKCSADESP

As to `Cc1ccc(C(=O)NC2CCC2)cc1-c1ccc(C(=O)NCC2CC2)cc1`, the inhibition turned out to be 3.8% in test [1]; 2.81% in test [2]; 2.71% in [3]; 5.5% in test [4]; 4.67% in test [5]; 3.29% in test [6]. The inhibition was 1.77% in [7], 1.04% in [8], 1.53% in test [9] and -3.48% in test [10].
Turning to `NC(=O)c1ccc(Oc2nccc(-c3c(-c4ccc(F)cc4)ncn3C3CCNCC3)n2)cc1`, the inhibition was found to be 3.93% in [1]; 4.51% in [2]; 4.62% in [3]; 6.11% in test [4]; 6.81% in test [5]; 4.07% in test [6]. For the same compound, the inhibition was 4.99% in test [7], 8.2% in test [8], 7.98% in test [9] and -1.23% in [10].
Turning to `Fc1ccc(-c2ncn(CCCN3CCOCC3)c2-c2ccncc2)cc1`, the inhibition in test [1] was 5.83%; in test [2], -0.25%; in test [3] it was 0.32%; in [4], 1.73%; in test [5], 2.89%; in test [6], 1.3%. For the same compound, the inhibition in test [7] is 4.22%; in test [8] it was -0.13%; in test [9] it was 2.5%; in test [10], 0.94%.
As to `Cc1ccc(NC(=O)c2ccoc2)cc1-c1ccc(C(=O)NCC2CC2)cc1`, the inhibition in [1] came to 1.38%; in test [2], 2.89%; in test [3], 2.27%; in test [4] it was 2.91%; in test [5], 1.4%; in [6] it was 4.29%. For the same compound, the inhibition in [7] was 2.08%; in test [8] it was 4.78%; in test [9], 4.5%; in test [10], -1.09%.
As to `O=C(Nc1ccc(Oc2ccc3[nH]c(NC(=O)c4ccccc4)nc3c2)cc1)Nc1cc(C(F)(F)F)ccc1F`, the inhibition in test [1] was 5.89%; in test [2] it was 2.91%; in test [3] it was 2.61%; in test [4], 3.26%; in test [5], 4.54%; in test [6] it was 5.74%. Further, the inhibition in test [7] was determined as 10.6%; in test [8], 5.74%; in test [9] it was 8.42%; in [10], 0.36%.
With `CS(=O)(=O)CCNCc1ccc(-c2ccc3ncnc(Nc4ccc(OCc5ccccc5)c(Br)c4)c3c2)o1`, the inhibition in test [1] came out at 6.29%; in [2], 1.96%; in [3], 1.78%; in [4], 4.51%; in test [5], 5.24%; in test [6] it was 2.67%. In addition, the inhibition in test [7] is 2.76%; in test [8], 4.32%; in [9], 5.08%; in test [10], -0.82%.
Consider `c1ccc(-c2n[nH]cc2-c2ccnc(-c3ccc(OCCN4CCOCC4)cc3)c2)nc1`, for which the inhibition in test [1] is 77.5%; in [2], -0.91%; in test [3], -0.3%; in [4], 20.2%; in [5], 69.2%; in [6], 1.73%. Moreover, the inhibition in [7] came out at 2.13%; in [8], 2.06%; in [9], 0.12%; in test [10] it was 5.82%.
For `O=C(Nc1n[nH]c2nc(-c3ccco3)ccc12)C1CC1`, the inhibition is 32.1% in test [1]; -0.04% in test [2]; 0.75% in [3]; 3.07% in test [4]; 18.1% in test [5]; 1.17% in [6]. Also, the inhibition in [7] was 1.95%; in test [8] it was 0%; in test [9] it was -0.23%; in test [10], 0.08%.
As to `FC(F)(F)c1cccc(Nc2nccc(-c3cnn4nc(-c5ccccc5)ccc34)n2)c1`, the inhibition in test [1] stood at 3.3%; in test [2], 2.8%; in test [3], 3.14%; in test [4], 3.38%; in [5], 3.06%; in test [6] it was 1.12%. The inhibition in test [7] worked out at 3.6%; in test [8], 3.94%; in [9], 3.81%; in test [10], 0.42%.
For `C#Cc1cccc(Nc2ncnc3ccc(OCCCCNCCS(C)(=O)=O)cc23)c1`, the inhibition in [1] was 19.6%; in test [2], 6.88%; in [3], 4.96%; in test [4], 9.17%; in test [5], 17.6%; in test [6], 4.35%. The inhibition in test [7] is 7.8%; in [8] it was 5.45%; in [9], 7.49%; in [10] it was -2.14%.
Turning to `CCc1ccc(Oc2nccc(-c3c(-c4ccc(F)cc4)ncn3C3CCNCC3)n2)cc1`, the inhibition in test [1] worked out at 11.4%; in test [2] it was 3.92%; in [3], 8.98%; in test [4], 4.83%; in test [5] it was 12.1%; in test [6] it was 3.84%. For the same compound, the inhibition in test [7] is 5.43%; in test [8], 5.44%; in test [9], 5.88%; in test [10], 0.4%.
As to `N#Cc1ccc(Oc2nccc(-c3c(-c4ccc(F)cc4)ncn3C3CCNCC3)n2)cc1`, the inhibition came out at 5.64% in test [1]; 4.35% in [2]; 3.84% in test [3]; 6.9% in test [4]; 7.67% in test [5]; 3.35% in test [6]. For the same compound, the inhibition is 4.07% in test [7], 5.75% in test [8], 4.78% in test [9] and -1.67% in [10].
Regarding `COc1cccc(-n2cnc3c(N/N=C/c4ccncc4)ncnc32)c1`, the inhibition in test [1] is 16.9%; in test [2], -0.13%; in [3], -0.71%; in [4], 2.27%; in [5], 16.9%; in [6], 3.6%. The inhibition stood at 7.14% in [7], 4.46% in test [8], 7.42% in test [9] and 0.98% in test [10].
For the compound `NS(=O)(=O)c1ccc(N/N=C2\C(=O)Nc3ccc(C(=O)NCCCn4ccnc4)cc32)cc1`, the inhibition in test [1] was found to be 52.1%; in [2], 10.7%; in [3], 38%; in test [4] it was 9.83%; in [5], 41.5%; in test [6], 28.6%. Besides, the inhibition in [7] is 75.5%; in test [8], 22.2%; in [9], 70%; in test [10], -0.28%.
With `O=C1Nc2ccccc2/C1=C/Nc1ccc(-n2cncn2)cc1`, the inhibition in test [1] is 65.8%; in test [2], 6.13%; in test [3] it was 6.15%; in test [4], 15.3%; in test [5] it was 56.5%; in [6], 14.9%. Moreover, the inhibition in test [7] is 54.4%; in test [8] it was 9.7%; in test [9], 35.7%; in [10] it was -0.63%.
Regarding `COc1cc2ncn(-c3cc(OCc4cccs4)c(C(N)=O)s3)c2cc1OC`, the inhibition in [1] came out at 67.2%; in [2], 3.5%; in test [3] it was 2.83%; in [4], 18%; in [5], 63.5%; in test [6], 20.6%. Further, the inhibition in test [7] was 65.5%; in test [8], 19.5%; in test [9], 62.6%; in [10] it was 2.25%.
In the case of `C[C@@H](Oc1cc(-n2cnc3ccc(OC4CCN(C)CC4)cc32)sc1C(N)=O)c1ccccc1Cl`, the inhibition is 7.81% in test [1]; 1.83% in test [2]; 2.54% in [3]; 6.26% in test [4]; 5.92% in test [5]; 4.68% in test [6]. In addition, the inhibition was 19.5% in test [7], 6.85% in test [8], 13.4% in [9] and -3.27% in [10].

The record behind these values is ChEMBL document CHEMBL1961873, “Compounds: GSK PKIS; Assays: Nanosyn kinase panel” (2012).
